The source of these data is PubChem BioAssay (EPA / NIEHS).

Structures are written as SMILES. The source made the active and inactive calls. Rule for the calls: active = hit-call score of the fitted dose curve at least 0.9, where 1 is the maximum; inactive = score below 0.9.

This test in a line: ATG_Oct_MLP_CIS: Attagene CIS-FACTORIAL HepG2 Assay for human Octamer-Binding Transcription Factor (Oct) (AID 2282993). Particulars: HepG2 Attagene cis-factorial Oct reporter, mRNA; actives raise or lower the signal. Here is the method:
ATG_CIS is a cell-based, multiplexed-readout assay that uses HepG2, a human liver cell line, with measurements taken at 24 hours after chemical dosing in a 24-well plate.ATG_Oct_MLP_CIS is one of 52 assay component(s) measured or calculated from the ATG_CIS assay. It is designed to make measurements of mRNA induction, a form of inducible reporter, as detected with fluorescence intensity signals by Reverse transcription polymerase chain reaction (RT-PCR) and Capillary electrophoresis technology.Data from the assay component ATG_Oct_MLP_CIS was analyzed into 1 assay endpoint. This assay endpoint, ATG_Oct_MLP_CIS, was analyzed with bidirectional fitting relative to DMSO as the negative control and baseline of activity. Using a type of inducible reporter, measures of mRNA for gain or loss-of-signal activity can be used to understand the reporter gene at the transcription factor-level as they relate to the gene POU2F1. Furthermore, this assay endpoint can be referred to as a primary readout, because this assay has produced multiple assay endpoints where this one serves a reporter gene function. To generalize the intended target to other relatable targets, this assay endpoint is annotated to the dna binding intended target family, where the subfamily is POU domain protein.
Human liver HepG2 cells are transiently transfected with multiple reporter transcription units (MRTUs) in 6-well plates using FuGene 6 reagent (Roche; 3 ml FuGene/1 mg DNA). The MRTU constructs are regulated by a cis-regulating element (promoter). […] A major difference between the CIS and TRANS system is that in CIS activities of endogenous TFs are measured, whereas the TRANS assay evaluates changes in activities of exogenous, chimeric NR-Gal4 proteins. […] At the end of 24 hour incubation, total RNA was isolated using TriZol reagent (Invitrogen). The isolated RNA is then reverse-transcribed using oligo(dT) primer and Mo-MLV reverse transcriptase (Invitrogen) with DNAse I (Ambion) treatment for 30 min. The one-tenth of the produced cDNA was amplified by PCR using Taq DNA polymerase (Invitrogen) and two reporter sequence-specific primers. The PCR products were fluorescently labeled by primer extension with 6-arboxyfluorescein (6-FAM) 5'-labeled reporter sequence-specific primer (2 min at 95 C, 20 s at 68 C and 10 min at 72 C) and these products were digested with 5U of HpaI (New England Biolabs) for 2h at 37 C. The fragments were purified using Qiaquick PCR columns (Qiagen), analyzed on an ABI 3130xL genetic analyzer (Applied Biosystems) with peak positions identified by using a set of X-rhodamine (ROX)-labeled MapMarker1000 molecular weight standards (BioVentures). The raw capillary electrophoresis data was processed using Attagraph software (Attagene).
As to `C[C@]12CC[C@@H]3c4ccc(O)cc4CC[C@H]3[C@@H]1CC[C@@H]2O`, the molecule was classed as inactive. As to `COC(=O)c1cccc(C(=O)OC)c1`, the molecule was classed as inactive. The same measure, in the same setting: the same measure for `NC(N)=S`: “inactive”; for `Nc1ccn([C@H]2CC[C@@H](CO)O2)c(=O)n1`: “inactive”; for `CCCCN(CCO)CCO`: “inactive”. As for `COc1ccc(C(C)=O)cc1`, the outcome was inactive. The same measure, in the same setting: the same measure for `CC1COC(=O)O1` (stereo not given): “inactive”; for `CC/C=C\C#N`: “inactive”. For the molecule `C[C@H](CCC(=O)O)[C@H]1CC[C@H]2[C@@H]3CC[C@@H]4C[C@H](O)CC[C@]4(C)[C@H]3CC[C@]12C`, the call was inactive.

Take `CC(=O)c1ccc(C)cc1`: the molecule was called inactive.

Consider `CC(C)(O)CCc1ccccc1`, for which the outcome was inactive. `O=C(O)c1ccco1`: the call was inactive.

In the case of `CCCCCCCCOC(=O)c1ccc(O)cc1`, the molecule was called inactive.

With `O=Cc1ccccc1O`, the molecule was called inactive. Still for that read-out and setting: the same measure for `CC(=O)C1=C(C)[C@@H]2C[C@@]3(C1)[C@H](C)CC[C@H]3C2(C)C`: “inactive”; for `OC[C@@H](O)[C@H](O)[C@@H](O)[C@@H](O)CO`: “inactive”; for `CC1=CCC(=C(C)C)CC1`: “inactive”.

As to `O=C(OCc1ccccc1)c1ccccc1O`, the call was inactive. On the same count and under the same terms, as for `C=CC(=O)OCC(CO)(COC(=O)C=C)COC(=O)C=C`, the entry is “inactive”. On the same count and under the same terms, as for `CCCCCCCCCOS(=O)(=O)O`, the entry is “inactive”; as for `CCCCCCCCCC(=O)OCC`, “inactive”; as for `C1COCO1`, “inactive”. For the molecule `CC(CCO)CC(C)(C)C` (stereo not given), the result was inactive. Same read-out and setting: the same measure for `O=C1CCC(=O)N1`: “inactive”; for `COC(=O)c1ccc(C(=O)OC)cc1`: “inactive”. As to `CC1=CCC(C(C)(C)O)CC1` (stereo not given), the molecule was called inactive. On the same count and under the same terms, the same measure for `O=C(O)c1ccccc1O`: “inactive”; for `C=CC(C)(CCC=C(C)C)OC(=O)CC` (stereo not given): “inactive”; for `O=S(=O)(O)c1cc(S(=O)(=O)O)c2c(N=Nc3ccccc3)c(O)ccc2c1`: “inactive”. Take `CCCCCCCCCCCCOC(C)=O`: the outcome was inactive. Regarding `CCCC1CCOC(C)S1` (stereo not given), the molecule was classed as inactive.

As for `CCOC(=O)CC1(C)OCC(C)O1` (stereo not given), the molecule was called inactive. On the same count and under the same terms, the same measure for `C=C(C)C(=O)OCCC(C)OC(=O)C(=C)C` (stereo not given): “inactive”; for `N#CCCNCCC#N`: “inactive”; for `CCCc1ccc(N)cc1`: “inactive”. Still for that read-out and setting: as for `[Cl][Dy]([Cl])[Cl]`, the entry is “inactive”; as for `CC(=O)CCC=C(C)CCC=C(C)C`, “inactive”. Broadly, the AC50 is the concentration giving half of the maximal activity seen. `CCCCCCOc1ccc(O)cc1`: the AC50 was 33.4 µM (active). Turning to `CCCC1CCC(=O)CC1`, the molecule was classed as inactive.

With `c1ccc2scnc2c1`, the result was inactive.
